The target in assay [1] is Beta-2 adrenergic receptor (Homo sapiens) (UniProt P07550). The assay is described as follows: NVS_GPCR_hAdrb2: NovaScreen (NVS) G Protein-Coupled Receptor Assay for human Adrenergic, Beta 2 Receptor (Adrb2) (AID 2283261). The method in brief: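 Compounds screened in duplicate at 25 uM, then actives in concentration series. Human beta-2 receptor from CHO material, cell-free; radioligand displacement after 1 h measured by filtration and scintillation against DMSO baseline.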
Beta-2 adrenergic receptor (Homo sapiens), sequence (P07550 whole entry, looked up): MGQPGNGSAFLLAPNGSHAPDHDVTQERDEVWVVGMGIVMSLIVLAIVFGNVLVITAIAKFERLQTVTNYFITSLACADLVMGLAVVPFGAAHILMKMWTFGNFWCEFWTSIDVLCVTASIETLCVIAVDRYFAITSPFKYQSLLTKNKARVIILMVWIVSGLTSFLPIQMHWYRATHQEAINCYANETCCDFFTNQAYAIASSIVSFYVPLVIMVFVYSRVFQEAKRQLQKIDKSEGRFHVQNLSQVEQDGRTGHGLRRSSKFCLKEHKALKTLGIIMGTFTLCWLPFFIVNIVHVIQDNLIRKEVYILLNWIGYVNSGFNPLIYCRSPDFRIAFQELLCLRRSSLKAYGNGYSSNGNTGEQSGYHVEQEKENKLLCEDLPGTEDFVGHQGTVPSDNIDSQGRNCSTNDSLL

Assay [2] addresses Muscarinic acetylcholine receptor M3 (Homo sapiens) (UniProt P20309). The assay is described as follows: NVS_GPCR_hM3: NovaScreen (NVS) G Protein-Coupled Receptor Assay for human Muscarinic, M3 Receptor (AID 2283272). The method in brief: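 Radioligand displacement binding on human M3 receptor in CHO-derived membranes, 1 h incubation, filter-based scintillation counting. Primary screen in duplicate at 25 uM; actives followed up in concentration series; loss of signal versus DMSO.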

In assay [3] the target is Muscarinic acetylcholine receptor M2 (Homo sapiens) (UniProt P08172). Put plainly: NVS_GPCR_hM2: NovaScreen (NVS) G Protein-Coupled Receptor Assay for human Muscarinic, M2 Receptor (AID 2283273). A digest of the protocol: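 Filter-based radiodetection read bound radioligand 1 h after dosing CHO-derived membrane protein. Single-concentration duplicates (25 uM) first, then concentration-response for actives; signal loss versus DMSO scored.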
Muscarinic acetylcholine receptor M2 (Homo sapiens), sequence (P08172 whole entry, looked up): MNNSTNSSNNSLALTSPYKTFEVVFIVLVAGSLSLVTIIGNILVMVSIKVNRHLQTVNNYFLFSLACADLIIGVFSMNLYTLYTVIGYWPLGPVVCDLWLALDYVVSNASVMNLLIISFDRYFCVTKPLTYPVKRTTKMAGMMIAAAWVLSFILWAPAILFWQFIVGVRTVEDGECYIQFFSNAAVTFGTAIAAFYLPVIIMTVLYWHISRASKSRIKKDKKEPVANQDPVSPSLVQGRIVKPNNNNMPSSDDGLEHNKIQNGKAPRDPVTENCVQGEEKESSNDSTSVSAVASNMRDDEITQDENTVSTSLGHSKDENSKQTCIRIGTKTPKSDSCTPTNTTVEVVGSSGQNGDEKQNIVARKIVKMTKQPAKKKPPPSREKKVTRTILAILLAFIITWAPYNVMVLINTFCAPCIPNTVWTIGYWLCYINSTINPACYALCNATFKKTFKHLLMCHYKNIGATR

Assay [4] addresses Type-1 angiotensin II receptor (Homo sapiens) (UniProt P30556). The assay is described as follows: NVS_GPCR_hAT1: NovaScreen (NVS) G Protein-Coupled Receptor Assay for human Angiotensin II receptor type 1 (AT1) (AID 2283263). A digest of the protocol: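 Hits from a 25 uM duplicate screen (threshold e.g. 30% inhibition) were run in concentration-response with 50 uM top concentration. Displacement of specific radioligand from KAN-TS membrane preparations measured after 3 h by filter scintillation, DMSO as baseline.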

The target of assay [5] is D(1A) dopamine receptor (Homo sapiens) (UniProt P21728). The assay is described as follows: NVS_GPCR_hDRD1: NovaScreen (NVS) G Protein-Coupled Receptor Assay for human Dopamine Receptor D1 (DRD1) (AID 2283269). A digest of the protocol: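 HEK293-derived receptor preparation; radioligand competitive displacement; 1 h; filtration + scintillation counting. DMSO = negative control/baseline. Primary: 25 uM, duplicate; secondary: concentration–response for actives.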
D(1A) dopamine receptor (Homo sapiens), sequence (P21728 whole entry, looked up): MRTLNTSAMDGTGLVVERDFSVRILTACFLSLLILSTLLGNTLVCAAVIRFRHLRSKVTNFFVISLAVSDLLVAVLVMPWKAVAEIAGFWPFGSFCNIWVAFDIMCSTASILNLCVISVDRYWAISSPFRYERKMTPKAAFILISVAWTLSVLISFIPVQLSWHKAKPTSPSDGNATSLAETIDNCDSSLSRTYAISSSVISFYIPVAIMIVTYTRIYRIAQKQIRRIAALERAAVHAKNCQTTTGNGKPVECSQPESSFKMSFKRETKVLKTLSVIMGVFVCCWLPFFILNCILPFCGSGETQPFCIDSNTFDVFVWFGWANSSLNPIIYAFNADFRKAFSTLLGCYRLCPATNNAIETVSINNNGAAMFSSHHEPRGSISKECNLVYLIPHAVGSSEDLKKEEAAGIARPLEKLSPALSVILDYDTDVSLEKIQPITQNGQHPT

Assay [6] concerns the target human Muscarinic, M4 Receptor, CHRM4 (gene 1132) (UniProt P08173). The assay is described as follows: NVS_GPCR_hM4: NovaScreen (NVS) G Protein-Coupled Receptor Assay for human Muscarinic, M4 Receptor (AID 2283274). A digest of the protocol: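 Filter-based scintillation counting of radioligand bound to CHO-expressed human M4 preparations after 1 h; loss of signal fitted versus DMSO. Initial duplicate testing at 25 uM, concentration-response follow-up for actives.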

In assay [7] the target is Muscarinic acetylcholine receptor M1 (Homo sapiens) (UniProt P11229). The assay is described as follows: NVS_GPCR_hM1: NovaScreen (NVS) G Protein-Coupled Receptor Assay for human Muscarinic, M1 Receptor (AID 2283270). The method in brief:
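Actives from a duplicate 25 uM single-point screen were retested in concentration series. Binding measured as displacement of a radioligand from CHO-derived receptor preparation, 1 h incubation, filtration and scintillation counting, analysed as signal loss against DMSO.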

Assay [8] concerns the target human Leukotriene B4 Receptor 1 (LTB4-BLT1), LTB4R (gene 1241) (UniProt Q15722). Put plainly: NVS_GPCR_hLTB4_BLT1: NovaScreen (NVS) G Protein-Coupled Receptor Assay for human Leukotriene B4 Receptor 1 (LTB4-BLT1) (AID 2283271). A digest of the protocol: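 Cell-free human neutrophil receptor preparation, 1 h exposure, radioligand binding read by filter scintillation counting. Single 25 uM duplicate screen, then concentration series topping at 50 uM; binding loss scored against DMSO baseline.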

Assay [9] deals with human Opioid Receptor Delta 1 (Opiate D1), OPRD1 (gene 4985) (UniProt P41143). The assay is described as follows: NVS_GPCR_hOpiate_D1: NovaScreen (NVS) G Protein-Coupled Receptor Assay for human Opioid Receptor Delta 1 (Opiate D1) (AID 2283280). A digest of the protocol: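 Membrane preparations from CHO cells bearing the human receptor were incubated 1 h with test chemical, and bound radioligand was counted after filtration. Actives from 25 uM duplicate screening were retested in concentration-response.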
human Opioid Receptor Delta 1 (Opiate D1), OPRD1 (gene 4985), sequence (P41143 whole entry, looked up): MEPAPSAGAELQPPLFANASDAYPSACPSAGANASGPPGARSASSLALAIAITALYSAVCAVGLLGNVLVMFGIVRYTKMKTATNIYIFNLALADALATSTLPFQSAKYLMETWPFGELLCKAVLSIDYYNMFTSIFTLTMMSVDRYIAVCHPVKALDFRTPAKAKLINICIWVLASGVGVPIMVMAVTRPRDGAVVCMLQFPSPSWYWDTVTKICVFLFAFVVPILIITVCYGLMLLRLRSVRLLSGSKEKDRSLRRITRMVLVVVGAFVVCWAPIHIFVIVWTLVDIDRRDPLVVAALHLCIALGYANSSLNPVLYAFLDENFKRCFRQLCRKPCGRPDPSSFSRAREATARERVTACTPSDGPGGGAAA

Assay [10] concerns the target human Neurokinin, NK2 Receptor, TACR2 (gene 6865) (UniProt P21452). The assay is described as follows: NVS_GPCR_hNK2: NovaScreen (NVS) G Protein-Coupled Receptor Assay for human Neurokinin, NK2 Receptor (AID 2283278).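 Also: actives reduce bound radioligand signal relative to DMSO baseline.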 A digest of the protocol: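 Filter-based scintillation counting measured radioligand bound to receptor extracted from CHO cells, 4 hours after compound addition. Chemicals screened first at 25 uM in duplicate, with actives retested in concentration series relative to DMSO.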

For assay [11], the target named is human Neurotensin Receptor (NTS), NTSR1 (gene 4923) (UniProt P30989). Put plainly: NVS_GPCR_hNTS: NovaScreen (NVS) G Protein-Coupled Receptor Assay for human Neurotensin Receptor (NTS) (AID 2283279). A digest of the protocol: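 Compounds competed with a radiolabelled ligand for binding to CHO-derived human neurotensin receptor; bound signal counted after filtration, 1 h. Screened first at a single concentration of 25 uM in duplicate, then concentration series to 50 uM maximum for actives.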
human Neurotensin Receptor (NTS), NTSR1 (gene 4923), sequence (P30989 whole entry, looked up): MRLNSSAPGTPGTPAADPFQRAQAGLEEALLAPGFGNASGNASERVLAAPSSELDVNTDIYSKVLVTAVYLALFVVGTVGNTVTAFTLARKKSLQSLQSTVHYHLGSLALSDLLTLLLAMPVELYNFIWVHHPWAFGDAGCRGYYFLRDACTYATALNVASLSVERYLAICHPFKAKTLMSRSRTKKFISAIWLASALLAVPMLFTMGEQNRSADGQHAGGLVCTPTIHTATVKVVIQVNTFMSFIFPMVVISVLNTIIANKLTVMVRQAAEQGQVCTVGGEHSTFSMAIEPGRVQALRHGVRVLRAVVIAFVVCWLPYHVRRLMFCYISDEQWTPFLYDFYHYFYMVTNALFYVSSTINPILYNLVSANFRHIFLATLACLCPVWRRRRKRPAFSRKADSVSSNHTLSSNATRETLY

Assay [12] deals with human Adrenergic, Beta 3 Receptor (Adrb3), ADRB3 (gene 155) (UniProt P13945). Put plainly: NVS_GPCR_hAdrb3: NovaScreen (NVS) G Protein-Coupled Receptor Assay for human Adrenergic, Beta 3 Receptor (Adrb3) (AID 2283262). The method in brief: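 A cell-free filter binding assay read by scintillation counting, with displacement of a specific radioligand measured after 1 hour. The receptor source was SK-N-MC extracts (cells pretreated with isoproterenol and 8-bromo-cAMP). Compounds were first tested at 25 uM in duplicate and then in concentration series.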

The target in assay [13] is Neuropeptide Y receptor type 2 (Homo sapiens) (UniProt P49146). Put plainly: NVS_GPCR_hNPY2: NovaScreen (NVS) G Protein-Coupled Receptor Assay for human Neuropeptide Receptor Y2 (NPY2) (AID 2283277). The method in brief:
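Chemicals were first tested in duplicate at 25 uM, then actives in singleton concentration series to 50 uM. Tracer binding to SK-N-MC-derived protein measured cell-free after 1 h via filter scintillation; signal loss relative to DMSO.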

Assay [14] concerns the target human Endothelin Receptor Type A (ETA), EDNRA (gene 1909) (UniProt P25101). The assay is described as follows: NVS_GPCR_hETA: NovaScreen (NVS) G Protein-Coupled Receptor Assay for human Endothelin Receptor Type A (ETA) (AID 2283265). A digest of the protocol: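 Binding of radioligand to membrane protein extracted from SH-SY5Y cells was read by filtration and scintillation after 3 h. Compounds were screened at 25 uM in duplicate, with hits followed up in singleton concentration series to 50 uM.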

The target in assay [15] is human Dopamine Receptor D2 (DRD2), DRD2 (gene 1813) (UniProt P14416). The assay is described as follows: NVS_GPCR_hDRD2s: NovaScreen (NVS) G Protein-Coupled Receptor Assay for human Dopamine Receptor D2 (DRD2) (AID 2283266). The method in brief:
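Test compound (25 uM, duplicate in the primary screen; concentration series at follow-up) competed with radioligand for human DRD2 in CHO-derived membrane protein. Filter-based scintillation counting was done 1.5 hours after dosing, with loss of signal analysed against DMSO.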

For assay [16], the target named is human Histamine 1 Receptor (H1), HRH1 (gene 3269) (UniProt P35367). Put plainly: NVS_GPCR_hH1: NovaScreen (NVS) G Protein-Coupled Receptor Assay for human Histamine 1 Receptor (H1) (AID 2283268). The method in brief: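 Filter-based scintillation detection of radioligand binding to human H1, 1 h incubation; chemicals screened in duplicate at 25 uM, then concentration-response; signal loss relative to DMSO taken as activity.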

Several values for one entry are separate records, joined by “and”; a condition that tells them apart may be missing. Equal values may be shown once. Inconclusive results are not listed. Activity calls are given as the source filed them. The calls were made as follows: active = hit-call score of the fitted dose curve at least 0.9, where 1 is the maximum; inconclusive = response in the unintended direction; inactive = score below 0.9.

human Neurokinin, NK2 Receptor, TACR2 (gene 6865), sequence (P21452 whole entry, looked up): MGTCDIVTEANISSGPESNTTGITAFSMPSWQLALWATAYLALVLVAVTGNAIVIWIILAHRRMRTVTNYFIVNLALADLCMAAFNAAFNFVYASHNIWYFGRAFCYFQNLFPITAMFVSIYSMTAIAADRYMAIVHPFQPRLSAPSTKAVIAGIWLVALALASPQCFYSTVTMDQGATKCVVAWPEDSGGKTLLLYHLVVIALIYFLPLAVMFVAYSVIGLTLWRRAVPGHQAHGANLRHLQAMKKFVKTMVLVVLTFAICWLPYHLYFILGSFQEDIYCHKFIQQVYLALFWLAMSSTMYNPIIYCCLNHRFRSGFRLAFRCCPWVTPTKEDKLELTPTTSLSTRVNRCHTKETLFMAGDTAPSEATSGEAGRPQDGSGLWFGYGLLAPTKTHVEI
Muscarinic acetylcholine receptor M1 (Homo sapiens), sequence (P11229 whole entry, looked up): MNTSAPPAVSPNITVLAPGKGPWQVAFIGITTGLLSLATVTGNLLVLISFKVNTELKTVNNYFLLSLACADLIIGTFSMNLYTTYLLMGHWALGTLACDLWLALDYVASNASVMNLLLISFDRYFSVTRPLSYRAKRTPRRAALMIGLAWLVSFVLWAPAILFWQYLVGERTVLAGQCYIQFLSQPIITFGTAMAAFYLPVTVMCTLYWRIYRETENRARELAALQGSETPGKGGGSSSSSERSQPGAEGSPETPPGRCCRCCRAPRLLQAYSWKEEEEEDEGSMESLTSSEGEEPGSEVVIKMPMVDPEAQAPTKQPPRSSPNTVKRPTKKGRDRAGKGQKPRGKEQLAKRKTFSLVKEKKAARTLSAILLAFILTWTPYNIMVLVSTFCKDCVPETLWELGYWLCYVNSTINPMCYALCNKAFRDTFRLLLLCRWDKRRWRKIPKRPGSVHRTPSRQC
human Dopamine Receptor D2 (DRD2), DRD2 (gene 1813), sequence (P14416 whole entry, looked up): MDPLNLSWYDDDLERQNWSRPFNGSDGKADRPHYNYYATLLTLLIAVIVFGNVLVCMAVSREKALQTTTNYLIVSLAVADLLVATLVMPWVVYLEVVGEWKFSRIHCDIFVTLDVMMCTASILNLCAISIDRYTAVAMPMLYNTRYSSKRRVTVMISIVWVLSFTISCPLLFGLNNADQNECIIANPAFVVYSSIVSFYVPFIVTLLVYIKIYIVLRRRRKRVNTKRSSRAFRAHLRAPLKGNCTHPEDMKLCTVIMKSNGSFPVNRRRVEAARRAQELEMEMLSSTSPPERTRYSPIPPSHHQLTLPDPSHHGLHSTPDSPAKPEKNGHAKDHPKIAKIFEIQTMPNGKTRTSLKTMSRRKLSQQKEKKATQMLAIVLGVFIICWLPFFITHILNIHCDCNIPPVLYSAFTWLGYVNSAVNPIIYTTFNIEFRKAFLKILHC
Muscarinic acetylcholine receptor M3 (Homo sapiens), sequence (P20309 whole entry, looked up): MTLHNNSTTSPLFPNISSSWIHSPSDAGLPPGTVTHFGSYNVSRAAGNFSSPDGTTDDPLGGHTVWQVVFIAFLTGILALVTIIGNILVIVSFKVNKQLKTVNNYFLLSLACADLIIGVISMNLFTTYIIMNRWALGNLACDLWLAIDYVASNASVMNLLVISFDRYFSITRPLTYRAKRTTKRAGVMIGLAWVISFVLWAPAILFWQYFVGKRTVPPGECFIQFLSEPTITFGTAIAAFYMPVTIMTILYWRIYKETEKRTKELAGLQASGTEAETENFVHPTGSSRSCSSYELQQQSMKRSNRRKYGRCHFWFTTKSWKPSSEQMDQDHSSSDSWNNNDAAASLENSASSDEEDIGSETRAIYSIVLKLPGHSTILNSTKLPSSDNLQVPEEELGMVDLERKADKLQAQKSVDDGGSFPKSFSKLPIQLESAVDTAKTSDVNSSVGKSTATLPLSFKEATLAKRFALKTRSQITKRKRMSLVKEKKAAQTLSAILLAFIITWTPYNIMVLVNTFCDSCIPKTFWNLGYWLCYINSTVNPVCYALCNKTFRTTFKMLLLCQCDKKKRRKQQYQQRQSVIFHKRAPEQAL
human Muscarinic, M4 Receptor, CHRM4 (gene 1132), sequence (P08173 whole entry, looked up): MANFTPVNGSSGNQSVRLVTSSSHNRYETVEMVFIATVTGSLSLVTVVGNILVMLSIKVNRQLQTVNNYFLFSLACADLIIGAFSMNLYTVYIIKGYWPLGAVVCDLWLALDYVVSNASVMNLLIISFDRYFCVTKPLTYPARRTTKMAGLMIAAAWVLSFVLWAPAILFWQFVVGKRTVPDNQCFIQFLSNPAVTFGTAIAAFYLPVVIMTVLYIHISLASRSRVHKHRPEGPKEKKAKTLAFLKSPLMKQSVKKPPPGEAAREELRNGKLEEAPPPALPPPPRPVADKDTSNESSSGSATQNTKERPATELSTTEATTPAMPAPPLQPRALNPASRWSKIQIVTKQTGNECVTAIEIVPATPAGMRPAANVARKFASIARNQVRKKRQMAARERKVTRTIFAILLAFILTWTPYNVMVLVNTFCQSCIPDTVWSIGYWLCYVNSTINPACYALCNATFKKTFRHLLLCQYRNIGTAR
human Leukotriene B4 Receptor 1 (LTB4-BLT1), LTB4R (gene 1241), sequence (Q15722 whole entry, looked up): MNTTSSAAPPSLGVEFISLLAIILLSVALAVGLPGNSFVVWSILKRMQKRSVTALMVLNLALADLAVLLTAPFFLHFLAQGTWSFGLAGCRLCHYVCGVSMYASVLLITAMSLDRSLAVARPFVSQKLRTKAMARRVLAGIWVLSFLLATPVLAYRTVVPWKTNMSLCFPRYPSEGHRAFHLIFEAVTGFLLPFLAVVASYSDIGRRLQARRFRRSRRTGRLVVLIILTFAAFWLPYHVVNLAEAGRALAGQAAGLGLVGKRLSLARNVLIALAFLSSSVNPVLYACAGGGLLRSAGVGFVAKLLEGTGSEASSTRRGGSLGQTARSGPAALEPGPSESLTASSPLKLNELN

One may read the AC50 as the concentration at which the activity in the assay is half-maximal. Consider `CCCCC(CC)CN1C(=O)C2C3C=CC(C3)C2C1=O` (stereo unspecified), for which the result in [1] and in assay [3] was inactive. Moreover, in [2], the AC50 is 8.81 µM (active).
`N#CSCSc1nc2ccccc2s1`: the AC50 in [4] was 9.3 µM (active); in assay [5], 14.8 µM (active) and 16.7 µM (active).
For `CC(=O)[C@H]1CC[C@H]2[C@@H]3CCC4=CC(=O)CC[C@]4(C)[C@H]3CC[C@]12C`, the compound was called inactive in assay [3] and in [6].
On to `CCOC(=O)[C@H](C)Oc1ccc(Oc2nc3ccc(Cl)cc3o2)cc1`, for which, in assay [7], the result was inactive.
`C=CCOC(Cn1ccnc1)c1ccc(Cl)cc1Cl` (stereo unspecified): the call in [1] and in assay [8] was inactive. In addition, the concentration at half-maximal activity (AC50) in assay [7] was 5.47 µM (active); in assay [2], 5.02 µM (active); in assay [3], 2.67 µM (active); in assay [6], 5.37 µM (active); in assay [9], 4.96 µM (active).
Regarding `N[C@@H](Cc1cc(I)c(Oc2ccc(O)c(I)c2)c(I)c1)C(=O)O`, in assay [10], the compound was classed as inactive.
`CC(=O)S[C@@H]1CC2=CC(=O)CC[C@]2(C)[C@H]2CC[C@@]3(C)[C@@H](CC[C@@]34CCC(=O)O4)[C@H]12`: in assay [10], the outcome was inactive. The AC50 in assay [9] was 4.42 µM (active).
With `CCCN(CCC)c1c([N+](=O)[O-])cc(C(F)(F)F)c(N)c1[N+](=O)[O-]`, in assay [11], the outcome was inactive.
Consider `CCCOC(=O)NCCCN(C)C`, for which the outcome in assay [3] was inactive.
Regarding `CC(C)(c1ccc(O)cc1)c1ccc(O)cc1`, the outcome in assay [1], in assay [12], in assay [5], in assay [8] and in assay [13] was inactive. Also, in assay [9], the concentration at half-maximal activity (AC50) is 11.2 µM (active).
With `CC(C)(C)[C@@H](O)[C@@H](Cc1ccc(Cl)cc1)n1cncn1`, the compound was classed as inactive in assay [10].
`S=C(S)NCCNC(=S)S.[Mn+2].[S-]C([S-])=NCCN=C([S-])[S-].[Zn+2]`: the outcome in assay [4], in assay [14], in assay [15], in assay [16], in [3] and in assay [9] was inactive. Also, the half-maximal activity concentration (AC50) in assay [10] is 117 nM (active) and 135 nM (active) and 170 nM (active).
On to `CCOC(=O)C(C)Oc1ccc(Oc2nc3ccc(Cl)cc3o2)cc1` (stereo unspecified), for which the concentration at half-maximal activity (AC50) in assay [7] is 17.2 µM (active).
`c1ccc2[nH]c(-c3cscn3)nc2c1`: the call in [11] was inactive.

Values taken from PubChem BioAssay (EPA / NIEHS).
